Laboratory results from PubChem BioAssay (NCI).
This is part of a sample that, as a whole, favours compounds with a hit. Of some 79,000 tested, about 15% had one in any assay. The source made the active and inactive calls. No stated cut-off is given here; in the data, active means growth inhibition above about 70%; inactive means the rest.

Experiments:
[1] = NCI Yeast Anticancer Drug Screen. Data for the rad50 strain (AID 155);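 further: 0% = growth of vehicle-only cultures of the same strain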; details: S. cerevisiae rad50 strain growth inhibition; at 50.0 µM; active compounds read high
Procedure, shortened: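 Yeast carrying a defined DNA repair defect were exposed to test compounds, and growth was compared with vehicle-treated controls to give percent inhibition.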

[2] = NCI Yeast Anticancer Drug Screen. Data for the mec2-1 strain (AID 157); details: S. cerevisiae mec2-1 strain, at 50.0 µM, active compounds read high
Procedure, shortened: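 Each compound was tested on mec2-1 yeast, a strain altered in DNA damage repair or cell cycle control. Growth inhibition is reported relative to vehicle.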

[3] = NCI Yeast Anticancer Drug Screen. Data for the sgs1 mgt1 strain (AID 161);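 further: 0% = growth of cultures given vehicle only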; details: S. cerevisiae sgs1 mgt1 strain, at 50.0 µM, active compounds read high
Procedure, shortened: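 Inhibition of yeast growth, normalised to vehicle-treated controls, is reported for a strain bearing genetic alterations in DNA damage repair.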

[4] = NCI Yeast Anticancer Drug Screen. Data for the cln2 rad14 strain (AID 165);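 further: 0% = growth equal to vehicle treated cultures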; details: S. cerevisiae cln2 rad14 strain, at 50.0 µM, active compounds read high
Procedure, shortened: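 Test compounds were added to cln2 rad14 yeast cultures; inhibition of growth was then determined by comparison with vehicle treatment.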

[5] = NCI Yeast Anticancer Drug Screen. Data for the bub3 strain (AID 167); details: S. cerevisiae bub3 mutant strain, at 50.0 µM, active compounds read high
Procedure, shortened: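 Compounds were applied to a genetically altered yeast strain carrying a cell-cycle control defect. Growth inhibition was scored against vehicle-treated controls.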

[6] = NCI Yeast Anticancer Drug Screen. Data for the mlh1 rad18 strain (AID 175); details: S. cerevisiae mlh1 rad18 strain growth inhibition; at 50.0 µM; active compounds read high
Procedure, shortened: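 Inhibition values reflect reduced growth of mutant yeast versus vehicle-treated controls following compound exposure; the mutations affect DNA damage repair.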

Measured: growth inhibition

COC(=O)C1C2CC3C1C3C2C(=O)OC (stereo not drawn)
inactive: [1] -14.2% | [2] -8.2% | [3] -4.45% | [4] 19.6% | [5] -14.6% | [6] -18.6%

Cc1cc(=O)oc2c(CNC(CC(C)C)C(=O)O)c(O)ccc12 (stereo not drawn)
inactive: [1] -51.9% | [2] -32.3% | [3] -46.6% | [4] -16.4% | [5] -24.8% | [6] -63.1%

S=C(Nc1ccccc1)c1ccccc1
inactive: [1] -23.2% | [2] -16.5% | [3] -5.25% | [4] -29.3% | [5] -5.1% | [6] 16.1%

C=C[C@@]1(C)CC(=O)[C@]2(O)[C@@]3(C)[C@@H](O)CCC(C)(C)[C@@H]3[C@H](O)[C@@H](OC(C)=O)[C@@]2(C)O1
inactive: [1] 0.2% | [2] -4.4% | [3] -5.75% | [4] 9.2% | [5] -4.15% | [6] -68%

CC(CO)CCNc1ncnc2c1ncn2CCC(=O)OC(C)(C)C (stereo not drawn)
inactive: [1] -27.6% | [2] 16.4% | [3] -21.6% | [4] -20.6% | [5] -1.85% | [6] -9.65%

CCC(=O)c1ccccc1C#N
inactive: [1] 8.5% | [2] -3.25% | [3] 1.6% | [4] -4.3% | [5] 0.1% | [6] -1.45%

COc1cc(C(c2cc3c(cc2O)OCO3)N2CCCC2)cc(OC)c1OC (stereo not drawn)
inactive: [1] -13.2% | [2] 17.9% | [3] -13.9% | [4] 13% | [5] -5.3% | [6] -7.85%

CC1OCOC(CO)C(O)C1O (stereo not drawn)
inactive: [1] -18.5% | [2] 1.55% | [3] 17.5% | [4] -32% | [5] -3% | [6] -5.8%

CC12CC(=O)NN=C1c1ccccc1C2 (stereo not drawn)
inactive: [1] 4.35% | [2] -10.8% | [3] 18.1% | [4] 29.6% | [5] -6.8% | [6] -2.8%

OC1CN(c2ccccc2)CC(O)CN(c2ccccc2)C1 (stereo not drawn)
inactive: [1] -8.1% | [2] 2.35% | [3] 7.3% | [4] -11.8% | [5] -16.1% | [6] 6.2%

CCN(CC)c1nc(N(C)C)nc(N(C)C)n1
inactive: [1] -9% | [2] -4.3% | [3] 2.15% | [4] -7.25% | [5] 18.7% | [6] 7%

CCCCn1cnc2ccc(N)cc2c1=O
inactive: [1] -1.7% | [2] 1.85% | [3] 15.3% | [4] -1.7% | [5] 16.2% | [6] 2%

C=CCn1c(NCCN(CC)CC)nc2ccc(Cl)cc2c1=O
inactive: [1] 47% | [2] 6.5% | [3] 31.8% | [4] 0.85% | [5] 11.8% | [6] 19.4%

CC(C)(CCCOc1ccccc1)NC(=O)c1ccccc1
inactive: [1] 17.2% | [2] -1.15% | [3] -3.5% | [4] 15.5% | [5] 15.3% | [6] 6.15%

COC(=O)C1=C(C(=O)OC)C(C)(C)N=N1
inactive: [1] 14.2% | [2] 6.65% | [3] 12.7% | [4] -1.65% | [5] 16.1% | [6] 3.45%

COP(=O)(OC)C1c2cc(Cl)ccc2-c2c(Cl)cc(Cl)cc21 (stereo not drawn)
inactive: [2] 67.9% | [4] 49.5% | [5] 32.6% | [6] 68.8%
active: [1] 88.8% | [3] 83.7%

Cc1ccc(S(=O)(=O)Nc2ccccc2)cc1
inactive: [1] 18% | [2] -27.9% | [3] 21% | [4] -20.2% | [5] 3.8% | [6] 37.3%

C=C/C=N/Nc1ccc([N+](=O)[O-])cc1[N+](=O)[O-]
inactive: [1] 2.5% | [2] 5.4% | [3] 2.2% | [4] 5.9% | [5] 2.4% | [6] -1.35%

CCCCCCCCC/C=C\C(=O)O
inactive: [1] 4.6% | [2] -12.5% | [3] 10.2% | [4] -22.9% | [5] -13.8% | [6] 37%

CC(N)C(=O)NC(C(=O)NC1C(O)OC(CO)C(O)C1O)C(C)C (stereo not drawn)
inactive: [1] 6.1% | [2] -17.2% | [3] -17.4% | [4] 7.95% | [5] 7.1% | [6] -5.75%

Nc1ccc(S(=O)(=O)O)cc1[N+](=O)[O-]
inactive: [1] 4.4% | [2] 3.8% | [3] -3.75% | [4] 1% | [5] 5.8% | [6] 12.6%

C1=CC(=P(c2ccccc2)(c2ccccc2)c2ccccc2)C=C1
inactive: [1] 20.4% | [2] 25.1% | [3] 10.4% | [4] 38.8% | [5] 4.3% | [6] 34%

c1ccc(/C2=C(\c3ccccc3)CSSSSC2)cc1
inactive: [1] 68.5% | [2] 48.4% | [3] 45.4% | [4] 43.2% | [5] 62.9%
active: [6] 89%

CCOc1nc2c(c(=O)n(C)c(=O)n2C)n1C
inactive: [1] 26.9% | [2] -7.55% | [3] -6.25% | [4] 8% | [5] 7.65% | [6] 20.9%

OCCSCCCSCCO
inactive: [1] 17.9% | [2] -4.8% | [3] -23% | [4] 3.5% | [5] 1.1% | [6] -4.8%

CC(N(N=O)c1cccc(Cl)c1)S(=O)(=O)O (stereo not drawn)
inactive: [1] 7.25% | [2] 4.8% | [3] -6.45% | [4] 22.6% | [5] 5.55% | [6] -0.4%

O=Nc1ccc(Cl)cc1
inactive: [1] -7.1% | [2] 28.9% | [3] -10.3% | [4] 7.15% | [5] 14.9% | [6] 8.45%

Nc1ccc(C(=O)N/N=C/C=C/c2ccccc2)cc1
inactive: [1] 0.6% | [2] 56.1% | [3] 16.6% | [4] -5.8% | [5] 30.4% | [6] 8.05%

CCOC(=O)Cn1c(=O)[nH]c(=O)c2[nH]cnc21
inactive: [1] 9.85% | [2] -5.35% | [3] -1.3% | [4] 9.35% | [5] 13.3% | [6] 23.8%

NC(Cc1ccc(O)c(O)c1)P(=O)(O)O (stereo not drawn)
inactive: [1] -72.8% | [2] -38% | [3] -35.7% | [4] -5.75% | [5] -0.1% | [6] -27.8%

COc1ccc(OC)c2c(NCCNCCO)cc(NCCNCCO)nc12
inactive: [1] 15.2% | [2] -4.75% | [3] -15.7% | [4] 0% | [5] -3.2% | [6] 7.5%

COC(=O)C1(Br)c2ccccc2-c2ccccc21
inactive: [1] -3.15% | [2] 17.7% | [3] 0.45% | [4] -22.4% | [5] 8.5% | [6] -9.3%

Cn1c(=O)c2c(nc(NCCNc3nc4c(c(=O)n(C)c(=O)n4C)n3C)n2C)n(C)c1=O
inactive: [1] 1.85% | [2] -3.35% | [3] -46.2% | [4] -25.1% | [5] -20.8% | [6] -31.7%

COc1ccc2nccc(CO)c2c1
inactive: [1] 4.95% | [2] -3.4% | [3] -0.8% | [4] -33.2% | [5] 5.7% | [6] 0.75%

O=C(CSCSCC(=O)Nc1ccc(C2=NCCN2)cc1)Nc1ccc(C2=NCCN2)cc1
inactive: [1] 35% | [2] 18.4% | [3] 36.6% | [4] -6.1% | [5] 17.9% | [6] 19.9%

COc1ccc(OC)c(C(C)=O)c1
inactive: [1] -59% | [2] -66% | [3] -94% | [4] 1.75% | [5] -34.2% | [6] -29.4%

O=C1C(c2ccccc2)=C2c3ccccc3-c3ccccc3C2(O)C1c1ccccc1 (stereo not drawn)
active: [1] 91.8% | [2] 94.8% | [3] 94.4% | [4] 91.5% | [5] 90.9% | [6] 94.2%

CC1=CC(=O)/C(=C/N2C(=O)CNC2=S)C(=O)O1
inactive: [1] -49.1% | [2] -37.1% | [3] -13.8% | [4] 15.4% | [5] -4.25% | [6] -45.1%
